The list is not random: actives were taken first. Their share in the collection is about 3.8%.
Cardio protect = modulators protecting cardiomyocytes from myocardial damage. H9c2 cardiomyocytes, H2O2 injury protection, ATPLite, 2 h. protection from H2O2 cell death, % at 20 µM. actives 0.63% (n = 360,000);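 active means compounds giving at least 50% protection of heart cells from peroxide-induced death in the single-dose screen, raw or plate-pattern-corrected value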
FAS-TE inh = FAS thioesterase (human) inhibition; inhibition, % at 15 µM; recombinant FAS-TE, OMFH fluorogenic substrate, fluorescence endpoint; AID 602261; actives 0.67% (n = 360,000);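 active means compounds whose normalised, plate-corrected inhibition of enzyme fluorescence in the single-dose primary screen is 50% or more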
MPTP block = inhibitors of mitochondrial permeability transition pore; AID 602449; actives 1.4% (n = 360,000); inhibition, % at 10 µM; isolated mouse mitochondria, Ca2+ swelling absorbance, 30 min;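 active means inhibition of 50% or more, scaled per plate between neutral and stimulator controls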
SUMO Mot1 rescue = blocks SUMOylation pathway, rescuing yeast Mot1-301 growth; S. cerevisiae Mot1-301 growth rescue, ATP luminescence, 38.5C; percent above DMSO median, 100 means doubled; AID 2716; actives 1% (n = 320,000); growth rescue, % at 18.8 µM;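 active means every valid replicate shows activation above 250% relative to neutral control wells; inactive means the rest, any valid replicate at or below 250%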
aDG glyco up = increases alpha dystroglycan glycosylation; activation, % at 10 µM; Pro5-aDG cells, alpha-DG glycosylation AlphaScreen (IIH6); 0% Pro5, 100% B10-LARGE cell signal; actives 0.22% (n = 360,000);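 active means activation of at least 8% versus controls, or a plate z-score of at least 8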;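 further: Pro5 are CHO cells carrying HIG-tagged alpha-DG that lacks glycosylation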
Yeast superoxide = caloric restriction mimetics inhibiting age-related superoxide in yeast; S. cerevisiae aged cells, superoxide DHE fluorescence; active compounds read low; superoxide response (% of plate mean), % at 10 µM; actives 0.18% (n = 330,000);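 active means superoxide response under a set limit, about three screen SD below normal, cut at about 65% in these data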;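 further: yeast aged for seven days with compound at 30 °C before DHE staining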
Rh123 counter = membrane potential counter-screen of mitochondrial pore inhibitors; inhibition, % at 10 µM; shares compounds with MPTP block; isolated mitochondria, Rhodamine 123 fluorescence; actives 78% (n = 5,000); AID 624504; in the data active means inhibition above about 22%
MPTP swell DR = MPTP inhibition, dose response swelling confirmation. AID 651561. isolated mitochondria swelling, absorbance. IC50, µM. actives 58% (n = 780). shares compounds with MPTP block; in the data active means IC50 below about 20 µM
MPTP counter DR = MPTP inhibitor counter-screen activity, dose response | isolated mitochondria counterscreen, fluorescence read-out | shares compounds with MPTP block | AID 651564 | IC50, µM | actives 49% (n = 780); in the data active means IC50 below about 80 µM
Each line names hits and unclear results; the compound was inactive in the other large screens (follow-up assays come after a bar, where shown); ! = not confirmed by another sample.

Cc1ccc(S(=O)(=O)N2CCC(C(=O)NNC(=O)c3ccccc3O)CC2)cc1C	none
NC(=O)CCN1CCN(CCOC2Cc3cc(Cl)ccc3Sc3ccccc32)CC1 (stereo not given)	MPTP block 61.6 | Rh123 counter inactive | MPTP swell DR inactive | MPTP counter DR inactive
COc1ccc([N+](=O)[O-])cc1NC(=O)COC(=O)c1ccccc1C(=O)c1ccccc1	none
CCOC(=O)/C(=C\Nc1ccccc1C(F)(F)F)Sc1ncc(C(F)(F)F)cc1Cl	MPTP block 95 | Rh123 counter inactive | MPTP swell DR inactive | MPTP counter DR inactive
COC(=O)C1=C(C)N(Cc2ccc(OC)cc2)C(=O)C1	none
CCOc1cccc(-c2c(C(=O)N/N=C/c3ccco3)nnn2-c2nonc2N)c1	none
COc1ccc(-c2cc(C(=O)Nc3ccc(O)cc3)c3ccccc3n2)cc1OC	none
CCN(CC)S(=O)(=O)c1cccc(NC(=O)CCSc2ccc(Cl)cc2)c1	MPTP block 76.4 | Rh123 counter 85.2
Cc1cc(C)cc(OCC(=O)N/N=C/c2ccc([N+](=O)[O-])o2)c1	none
O=C1NC(=S)S/C1=C\c1cc(Cl)ccc1Cl	MPTP block 98.5 (no result: SUMO Mot1 rescue, Yeast superoxide) | Rh123 counter 84.0
Cc1ccc(C(=O)OCN2C(=O)c3ccccc3C2=O)o1	none
COc1cccc(/C=C2/Sc3ccc(C(=O)NCCN4CCCC4)cc3NC2=O)c1	MPTP block 55 | Rh123 counter inactive | MPTP swell DR 6 | MPTP counter DR 77
CS(=O)(=O)c1ccc2nc(NC(=O)Nc3ccc(Cl)cc3)sc2c1	MPTP block 95 | Rh123 counter 78
COC(CN(C(=O)CCl)C(C(=O)NC1CCCCC1)c1ccc(C)cc1)OC (stereo not given)	none
O=C(Nc1nnc(SCc2ccc(Cl)cc2)s1)c1ccco1	none
O=C(Nc1cccc(Cl)c1)N(CCN1CCOCC1)Cc1cccc(Cl)c1	MPTP block 85 | Rh123 counter 91
Cc1cc(OCC(=O)Nc2ccc(Br)cc2)cc2c1C(=O)CC(C)(C)O2	MPTP block 61.8 | Rh123 counter 67.5
Cc1ccc(Cl)cc1N1CCN(C(=O)CSc2nnc3n2C(C)(C)Cc2ccccc2-3)CC1	MPTP block 94.0 | Rh123 counter 90.0
Cc1ccc(-c2nnc(SCC(=O)N(CC(C)C)c3c(N)n(Cc4ccccc4)c(=O)[nH]c3=O)n2N)cc1	none
Cc1cc2nc3ccc(=[N+](C)C)cc-3sc2cc1N	MPTP block 63, aDG glyco up 36 (no result: SUMO Mot1 rescue, Yeast superoxide) | Rh123 counter 37
C=CCc1c(C)nc(-c2ccccc2)nc1N/N=C/c1ccccc1	none
Cc1ccc(CSc2ccc(-c3ccco3)nn2)cc1	none
O=S(=O)(Nc1nc2ccccc2nc1N1CCN(c2ccccc2)CC1)c1ccc(F)cc1	MPTP block 79, SUMO Mot1 rescue 526 | Rh123 counter 72
O=C(NC1CCS(=O)(=O)C1)C1CCCN(S(=O)(=O)c2ccc(Cl)cc2)C1 (stereo not given)	none
Cc1snc(S(=O)(=O)/C(C#N)=N/Nc2cccc(C(F)(F)F)c2)c1C#N	MPTP block 104 | Rh123 counter 90
Cc1ccc(NC(=O)CN2CC(C)SC2=NC2CCCCC2)cc1 (stereo not given)	MPTP block 52! | Rh123 counter inactive | MPTP swell DR 13 | MPTP counter DR inactive
O=C(NNC(=O)c1ccncc1)Nc1ccc([N+](=O)[O-])cc1	MPTP block 82 | Rh123 counter 92
CC1CCCN(C(=O)COC(=O)C2CCN(S(=O)(=O)c3ccc4c(c3)OCCO4)CC2)C1 (stereo not given)	none
COc1ccc(CNc2nc3ccccc3n2C)c(OC)c1	none
CCCCNc1c(-c2ccc(OC)c(SC(C)CC)c2)nc2ccc(C)cn12 (stereo not given)	MPTP block 59! | Rh123 counter 99
Cc1ccccc1OCCNC(=O)CSc1ccc(C(F)(F)F)cc1[N+](=O)[O-]	MPTP block 93 | Rh123 counter 73
O=C(CCC1CCCC1)N1CCN(S(=O)(=O)c2ccc(Br)cc2)CC1	none
O=C1NC(CCO)C(=O)NC1CCO (stereo not given)	none (no result: SUMO Mot1 rescue, Yeast superoxide)
O=C(NCCC1=CCCCC1)c1[nH]c(C(F)(F)F)nc1-c1ccccc1	none (no result: SUMO Mot1 rescue, Yeast superoxide)
Cc1ccc(-c2csc(NC(=O)CSc3nnc4c(n3)[nH]c3ccccc34)n2)cc1	MPTP block 87.5 | Rh123 counter 55.5
Cc1ccc(-c2noc(CCC(=O)Nc3cccc(C(=O)NC4CC4)c3)n2)cc1	none (no result: SUMO Mot1 rescue, Yeast superoxide)
N=C1/C(=C\c2coc3ccc(O)cc3c2=O)C(=O)N=C2SC=CN12	none
CCCCCCC[C@@H](C/C=C/CCC(=O)N(C)C/C(=C/Cl)C/C(=C\C(=O)N1CC(OC)=CC1=O)OC)OC	MPTP block 78.9 | Rh123 counter inactive
O=C(CSc1nnc2c(n1)[nH]c1ccccc12)Nc1cccc(S(=O)(=O)N2CCOCC2)c1	MPTP block 51.5 | Rh123 counter 35.0
Cc1ccc(OCC(=O)Nc2ccncc2)c(C)c1	MPTP block 73.3 | Rh123 counter 47.7
O=C(Nc1ccc(Cl)cc1)Nc1nnc(CSCc2ccccc2Cl)s1	MPTP block 79 (no result: SUMO Mot1 rescue) | Rh123 counter 57
Cc1ccc(S(=O)(=O)N(C)C)cc1NC(=S)NC12CC3CC(CC(C3)C1)C2	MPTP block 65.3 (no result: SUMO Mot1 rescue, Yeast superoxide) | Rh123 counter 83.7
O=C(/C=C/c1ccc(Cl)cc1Cl)NCCSCc1ccccc1	MPTP block 92.4 | Rh123 counter 82.2
CCN(CC)S(=O)(=O)c1cccc(NC(=O)CNc2cccc(S(=O)(=O)N3CCOCC3)c2)c1	MPTP block 72.4 | Rh123 counter 97.2
CN(C)NC(=O)c1ccc([N+](=O)[O-])s1	none
Cc1nc2ccc(NC(=O)c3cc(S(=O)(=O)N(C)c4ccccc4)ccc3Cl)cc2s1	MPTP block 107 | Rh123 counter 84
N=c1n(Cc2ccccc2)c2ccccc2n1CC(O)COc1ccc(Cl)cc1Cl (stereo not given)	MPTP block 73.6 (no result: SUMO Mot1 rescue, Yeast superoxide) | Rh123 counter inactive
CCCCOc1ncnc2c1[nH]c1ccc(C)cc12	MPTP block 82.8 | Rh123 counter 56.3
COc1ccc(-n2cc(CNC3CCN(C)CC3)c(-c3cccc(F)c3)n2)cc1	MPTP block 93 | Rh123 counter inactive | MPTP swell DR 7 | MPTP counter DR inactive
CN(Cc1nccn1C)C(=O)c1cc(COc2ccc3ncccc3c2)on1	MPTP block 70 | Rh123 counter inactive | MPTP swell DR 19 | MPTP counter DR 46
O=S(=O)(c1ccccc1F)N1CCC(Oc2ccc(-n3cnnn3)cc2)CC1	none (no result: SUMO Mot1 rescue)
Cc1ccccc1/C=C1\SC(=S)N(/N=C/c2cc([N+](=O)[O-])ccc2O)C1=O	MPTP block 79.9 | Rh123 counter 45.0
CCOc1ccc(OCCC(=O)N(CC(C)C)c2c(N)n(Cc3ccccc3)c(=O)[nH]c2=O)cc1	none (no result: SUMO Mot1 rescue, Yeast superoxide)

Bioassay records deposited in PubChem by several laboratories.
